Bioassay records as filed in PubChem BioAssay.
Shown are actives, neighbours in structure and some others; about 1.1% of the full set was active somewhere.
NPSR antag – blocks cAMP signaling of the human neuropeptide S receptor. Q6W5P4. CHO-NPSR cells, cAMP TR-FRET, antagonist mode. Potency, µM (titrated, usually from 38.3 µM), inactives show top-dose activity change, negative = inhibition, most hits filed as inhibitors. 220,000 tested, 1% active. AID 1461; note: % is set by controls: 0 for no effect and ±100 for the full control effect; nearly all actives have a fitted effect of over 50% in size
Target sequence (Q6W5P4 whole entry, looked up): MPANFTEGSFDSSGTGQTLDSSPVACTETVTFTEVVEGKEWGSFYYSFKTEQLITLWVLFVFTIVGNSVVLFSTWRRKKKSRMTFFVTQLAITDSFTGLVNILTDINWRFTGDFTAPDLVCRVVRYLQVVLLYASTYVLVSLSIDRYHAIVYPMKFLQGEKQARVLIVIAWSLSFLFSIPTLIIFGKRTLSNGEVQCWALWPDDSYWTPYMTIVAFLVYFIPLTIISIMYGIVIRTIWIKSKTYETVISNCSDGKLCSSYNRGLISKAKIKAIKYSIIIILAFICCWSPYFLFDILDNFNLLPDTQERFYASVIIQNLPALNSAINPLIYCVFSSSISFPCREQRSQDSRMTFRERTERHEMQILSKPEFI
mIDH1 inhibitor – blocks human mutant IDH1 R132H enzyme | Potency, µM (highest dose often 76.6 µM), for inactives: at the top dose activity change, negative = inhibition, most hits filed as inhibitors | O75874 | IDH1-R132H enzyme, NADPH consumption, diaphorase/resazurin fluorescence | AID 602179 | 390,000 tested, 0.093% active; note: % is set by controls: 0 for no effect and ±100 for the full control effect; nearly all actives have a fitted effect of over 65% in size
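IDH1-R132H (0.5 ug/mL dispensed) in pH 7.5 Tris buffer was preincubated 30 min with compound, then given a substrate mix of 0.016 mM NADPH and 2 mM alpha-KG for 80 min at room temperature; remaining NADPH was read by diaphorase/resazurin fluorescence.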
HTT cytoprotect – Huntington cell model cytoprotection by ATP luminescence; Potency, µM (highest dose often 56.4 µM), for inactives: cytoprotection (ATP increase), actives largely listed as activators; PC12 HTT-Q103 induced, cytoprotection, ATP luminescence, 40 h; 230,000 tested, 0.14% active; note: % of control where 0% means no effect; nearly all actives have a fitted effect of over 45% in size
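PC12 cells stably carrying ecdysone-inducible Htt exon 1 (Q103)–GFP were induced with 100 nM tebufenozide (final) alongside library compounds in a dose series. Cytoprotection was scored as retained ATP by ATPlite luminescence.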
HTT aggregate – inhibitors of mutant huntingtin aggregate formation in PC12 cells; PC12 HttQ103-GFP aggregates, Acumen cytometry, 40 h; Potency, µM (highest dose often 46.1 µM), for the others: top-dose activity change, negative = inhibition, actives largely listed as inhibitors; 220,000 tested, 1.1% active; AID 1688; note: % is set by controls: 0 for no effect and ±100 for the full control effect; nearly all actives have a fitted effect of over 60% in size
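Quantitative HTS on tebufenozide-induced (100 nM) PC12 cells stably expressing polyQ103 Huntingtin exon 1–GFP. Reduction of bright GFP aggregates, detected by laser scanning cytometry after lysis, identified actives across the titration.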
AT treatment – potential ataxia-telangiectasia treatment. F2112 A-T fibroblasts, KAP-1 phosphorylation AlphaLISA; neocarzinostatin DNA damage 30 min before lysis. Potency, µM (series often up to 57.5 µM), for the others: at the highest dose activation, actives largely listed as activators. 320,000 tested, 0.19% active; note: % of control where 0% means no effect; nearly all actives have a fitted effect of over 45% in size
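hTERT-immortalized A-T patient fibroblasts (F2112), 500 cells/well in OPTI-MEM, 1% FBS, got compounds for 60 min, then NCS for 30 min at 37C. Lysates were then assayed for phospho-KAP-1 by AlphaLISA (anti-pKAP1 donor, anti-KAP1 acceptor beads), 6 hr at 25C.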
Starred values were filed as active, the others as inactive; [ ] = another dose, or the depositor's remark. Calls come from the whole dose curve; as a rule, active = well fitted curve in the direction sought with a large enough effect; inconclusive = small, poorly fitted or top-dose-only effect, or another doubt; inactive = no such curve, though single readings can be large; an effect the other way counts as inactive or inconclusive. Potency is the fitted concentration of half-maximal effect.

For O=[N+]([O-])c1c(Cl)c(Cl)c(Cl)c(Cl)c1Cl the results were mIDH1 inhibitor 0.6% and HTT cytoprotect -22.2%.
`C[C@]12O[C@H](C[C@]1(O)CO)n1c3ccccc3c3c4c(c5c6ccccc6n2c5c31)CNC4=O` gave HTT cytoprotect -97.5% and HTT aggregate 1.58µM*.
Screening Nc1cc(Cl)c2nonc2c1[N+](=O)[O-] returned NPSR antag -36.9%, mIDH1 inhibitor -9.1%, HTT cytoprotect -14.7%[10 µM], HTT aggregate 4.47µM* and AT treatment -0.9%.
For COc1cc(/C=C/C(=O)c2c(O)n(CCc3ccccc3)c(=O)[nH]c2=O)ccc1O the results were NPSR antag 10µM*, mIDH1 inhibitor -1.2%, HTT cytoprotect -1.8%[10 µM], HTT aggregate 35.9%[9.22 µM] and AT treatment -2.0%.
Screening O=C(/C=C/c1ccc2c(c1)OCO2)c1c(O)n(CCc2ccccc2)c(=O)[nH]c1=O returned NPSR antag inconclusive, mIDH1 inhibitor 2.2%, HTT cytoprotect 20.3%[10 µM], HTT aggregate 1.4%[9.22 µM] and AT treatment 7.6%.
For C[C@]12CC[C@H](O)C[C@@H]1CC[C@H]1[C@H]2CC[C@]2(C)[C@H](C(=O)CO)CC[C@@H]12 the results were HTT cytoprotect 5.2%[1.9 µM].
`CCOP(=O)(Cc1cc(C(=O)CC)c(C)o1)OCC` gave NPSR antag 9.0%, mIDH1 inhibitor 0.0%, HTT aggregate 0.01µM* and AT treatment -5.4%.
Screening C[C@@H]1CC[C@H]2[C@@H](C)C(=O)O[C@@H]3O[C@@]4(C)CC[C@@H]1[C@]32OO4 returned mIDH1 inhibitor 1.4% and AT treatment 0.4%.
For CC(C)C[C@H](NP(=O)(O)O[C@@H]1O[C@@H](C)[C@@H](O)[C@@H](O)[C@H]1O)C(=O)N[C@@H](Cc1c[nH]c2ccccc12)C(=O)O the results were HTT cytoprotect -10.6%[1.9 µM].
`N[C@@H](Cc1cc(O)c(O)cc1O)C(=O)O` gave HTT cytoprotect -2.3%[1.9 µM].
Screening NC(=O)CN1C[C@@H](O)CC1=O returned HTT cytoprotect 1.0%[1.9 µM].
`O=C(O)CN1CCN(CC(=O)O)CC(=O)[O][Hg][O]C(=O)C1` gave HTT cytoprotect -44.8%[10 µM].
CN(C)c1ccc(/C=C/c2cc[n+](C)c3ccccc23)cc1 was read as NPSR antag 6.31µM*, mIDH1 inhibitor 12.2%, HTT cytoprotect -67.1%[10 µM], HTT aggregate inconclusive and AT treatment -9.7%.
For CN1C[C@@H](CNC(=O)OCc2ccccc2)C[C@H]2c3cccc4c3c(cn4C)C[C@@H]21 the results were HTT cytoprotect -10.4%[1.9 µM].
Screening CCOP(=O)(Cc1ccc(C(=O)CC)o1)OCC returned NPSR antag 5.1%, mIDH1 inhibitor 14.1%, HTT cytoprotect -4.3%[10 µM], HTT aggregate -1.7%[9.22 µM] and AT treatment 44.6%.
For CCCC[N+]1(C)[C@@H]2CC(OC(=O)[C@@H](CO)c3ccccc3)C[C@H]1[C@H]1O[C@H]12 (stereo not given in full) the results were HTT cytoprotect -8.5%[1.9 µM].
`Cc1nn(Cc2ccccc2Cl)c(Cl)c1C(=O)O` gave NPSR antag -1.2%, mIDH1 inhibitor -6.9%, HTT cytoprotect -28.9%, HTT aggregate -2.9% and AT treatment -1.1%.
Screening C[C@@H]1CC[C@H]2[C@@H](C)C(=O)O[C@@H]3OC4(C)CC[C@@H]1C32OO4 (stereo not given in full) returned HTT cytoprotect -154.4% and HTT aggregate 3.16µM*.
`CC(C)(C)c1nc(N2CCN(C(=O)c3ccco3)CC2)c2nnn(Cc3ccccc3Cl)c2n1` gave NPSR antag 10µM*, mIDH1 inhibitor -17.3%, HTT cytoprotect 15.0%[10 µM], HTT aggregate 6.2%[9.22 µM] and AT treatment 1.2%.
For Oc1cc(Cl)ccc1Oc1ccc(Cl)cc1Cl the results were mIDH1 inhibitor 6.4% and HTT cytoprotect 7.08µM*.
CC1=CC2/C=C(\C)CCC(O)C(O)/C=C/C(=O)C23C(=O)NC(CC(C)C)C3C1C (stereo not given) was read as NPSR antag inconclusive, mIDH1 inhibitor 4.2%, HTT cytoprotect inconclusive, HTT aggregate inconclusive and AT treatment 20.0%.
`CC(C)N(Cc1ccco1)/N=C/c1c(O)n(Cc2ccccc2)c(=O)[nH]c1=O` gave NPSR antag -8.2%, mIDH1 inhibitor 1.5%, HTT cytoprotect 12.9%[10 µM], HTT aggregate 11.8%[9.22 µM] and AT treatment 39.8µM*.
O=C(/C=C/c1ccccc1)c1c(O)n(CCc2ccccc2)c(=O)[nH]c1=O was read as NPSR antag 12.6µM*, mIDH1 inhibitor 1.8%, HTT cytoprotect 6.8%[10 µM], HTT aggregate inconclusive and AT treatment 10.8%.
`CC(C)(C)c1cc([N+](=O)[O-])cc(C(C)(C)C)c1O` gave NPSR antag -46.0%, mIDH1 inhibitor 1.1%, HTT cytoprotect -33.4%, HTT aggregate 7.94µM* and AT treatment 3.9%.
Screening Cc1cc(O)c2c(c1)C(=O)C13C(=C2O)C(=O)[C@H]2[C@@H](O)[C@@H]1[C@H]1[C@H](O)[C@@H]3C(=O)C3=C(O)c4c(O)cc(C)cc4C(=O)C312 (stereo not given in full) returned mIDH1 inhibitor -2.3% and AT treatment 8.91µM*.
`O=[N+]([O-])c1ccc(N2CCCC2)c2ccncc12` gave NPSR antag -39.6%, mIDH1 inhibitor 2.4%, HTT cytoprotect -36.9%, HTT aggregate 22.4µM* and AT treatment -5.2%.
Screening CC(=O)[O][Hg][c]1ccccc1 returned HTT cytoprotect -359.7% and HTT aggregate 1.58µM*.
For Cc1cc(=O)oc2cc3c(cc12)CCCN3 the results were mIDH1 inhibitor 0.6% and AT treatment 20µM*.
Screening C/C1=C\[C@@H](C)C/C=C/[C@H]2[C@@H]3O[C@]3(C)[C@@H](C)[C@H]3[C@H](Cc4c[nH]c5ccccc45)NC(=O)[C@]32C(=O)/C=C/C(=O)[C@@H]1O returned NPSR antag inconclusive, mIDH1 inhibitor -4.1%, HTT cytoprotect -8.7%[10 µM], HTT aggregate inconclusive and AT treatment 39.8µM*.
C[C@H]1CC[C@@H]2[C@@H](C)[C@H]3[C@H](C[C@H]4[C@@H]5CC=C6CC(O[C@@H]7O[C@H](CO)[C@H](O)[C@H](O[C@@H]8O[C@H](CO)[C@@H](O)[C@H](O)[C@H]8O)[C@H]7O[C@H]7O[C@@H](C)[C@H](O)[C@@H](O)[C@H]7O)CC[C@]6(C)[C@H]5CC[C@]34C)N2C1 (stereo not given in full) was read as HTT cytoprotect -101.8% and HTT aggregate 22.4µM*.
CCN(CC)c1ncnc2c1ncn2[C@@H]1O[C@@H](COP(=O)(O)OP(=O)(O)C(Br)(Br)P(=O)(O)O)[C@H](O)[C@@H]1O was read as HTT cytoprotect 2.0%[1.9 µM].
